Reference: PubChem BioAssay (NCATS)
Results filed as inconclusive are left out. Calls of active or inactive are those of the source. The call rests on the fitted dose curve; in most records, active means well fitted cell-killing curve with a large enough effect; inconclusive means small, poorly fitted or top-dose-only effect, or effect the other way; inactive means no such curve, though single readings can be large or run the other way. Starred links: 1 amine or outer side, 2 acyl side, 3 side chain; linkers in the order of their positions; H or OH if unused. Positions of bridges follow the written chain, without caps; N, C: chain ends. Non-standard residues stand in square brackets, D forms with d. Residues, ends and D or L forms follow the SMILES beside them. Chains are numbered I, II in the order given. Actinocin(9to1) = Cc1c2oc3c(C)ccc(C(=O)[*:1])c3nc-2c(C(=O)[*:2])c(N)c1=O; NMeV = CN[CH](C(=O)O)C(C)C; Sar = CNCC(=O)O

Assay: Quantitative High-Throughput drug screen in 47 multiple myeloma cell lines against the NCATS MIPE library collection: KMS11_JCRBsus cell viability assay (AID 1919873); further: nearly all actives have a fitted effect of over 50% in size
Conditions: KMS11 myeloma viability, CellTiter-Glo ATP luminescence, 48 h; series mostly up to 45.8 µM
Method in brief: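 Cells were exposed to library compounds for 48 hours, after which ATP was measured by CellTiter-Glo. Signal was taken as median relative luminescence units.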
Potency means the concentration at half of the fitted maximal effect.

SMILES	Potency
CCc1ccc(C(=O)Nc2cc(CN3CCN(C)CC3)cc(C(F)(F)F)c2)cc1C#Cc1cnc2ccnn2c1	4.69 µM (active)
C=CC[C@@H]1C=C(C)C[C@H](C)C[C@H](OC)[C@H]2O[C@@](O)(C(=O)C(=O)N3CCCC[C@H]3C(=O)O[C@H](C(C)=C[C@@H]3CC[C@H](O)[C@H](OC)C3)[C@@H](C)[C@@H](O)CC1=O)[C@@H](C)C[C@@H]2OC	0.833 µM (active)
CO[C@@H]1[C@@H](O)[C@H](O)[C@@H](n2c3c(Cl)cccc3c3c4c(c5c6cccc(Cl)c6[nH]c5c32)C(=O)NC4=O)O[C@@H]1CO	2.96 µM (active)
Cc1cc(O)c2c(c1)C(=O)c1cccc(O)c1C2=O	inactive
C[C@H](NC(=O)C(C#N)=Cc1cccc(Br)n1)c1ccccc1	5.26 µM (active)
Cn1cnc(=N)c2[nH]cnc21	0.0935 µM (active)
CC(C)N1[N]C(=C2C=c3cc(O)ccc3=N2)c2c(N)ncnc21	0.105 µM (active)
COc1cc(C=CC(=O)CC(=O)C=Cc2ccc(O)c(OC)c2)ccc1O	8.55 µM (active)
CCC[C@H]1C[C@H](C(=O)N[C@@H]([C@@H]2O[C@@H](SC)[C@@H](O)[C@@H](O)[C@@H]2O)[C@H](C)Cl)N(C)C1	inactive
C=CC(=O)Nc1ccc2ncnc(Nc3ccc(OCc4cccc(F)c4)c(Cl)c3)c2c1	0.187 µM (active)
OCc1ccccc1O[C@@H]1O[C@H](CO)[C@H](O)[C@H](O)[C@H]1O	inactive
Cn1cc(C2=C(c3c4n(c5ccccc35)CCC(CN)C4)C(=O)NC2=O)c2ccccc21 (centres undefined)	7.43 µM (active)
O=C(Nc1cccc(Nc2ncc(Br)c(NCCc3cnc[nH]3)n2)c1)N1CCCC1	8.33 µM (active)
C=CCNc1c(O)cc2c(O)c1C[C@@H](C)C[C@H](OC)[C@@H](O)[C@@H](C)C=C(C)[C@H](OC(N)=O)[C@@H](OC)C=CC=C(C)C(=O)N2	0.0469 µM (active)
C[C@@H]1CC[C@@]2(OC1)OC1CC3C4CC=C5CC(O)CCC5(C)C4CCC3(C)C1[C@@H]2C (some centres undefined)	inactive
CCS(=O)(=O)Nc1ccc2[nH]c(O)c(C(=Nc3ccc(CN4CCCCC4)cc3)c3ccccc3)c2c1	0.166 µM (active)
COC1=C2C[C@@H](C)C[C@H](OC)[C@@H](O)[C@@H](C)C=C(C)[C@H](OC(N)=O)[C@@H](OC)C=CC=C(C)C(=O)NC(=CC1=O)C2=O	0.0833 µM (active)
NC(=NCCCCCCN=C(N)N=C(N)Nc1ccc(Cl)cc1)N=C(N)Nc1ccc(Cl)cc1	14.8 µM (active)
CC(C)C[C@H](NC(=O)[C@@H](NC(=O)c1cccc(-c2ccccc2)n1)[C@@H](C)O)B(O)O	0.0132 µM (active)
O=C1CSC(=O)N1C(CCc1ccncc1)COc1ccc(-c2cccc([N+](=O)[O-])c2)cc1 (centres undefined)	11.8 µM (active)
CC(=O)O[C@@]12CO[C@H]1C[C@H](O)[C@@]1(C)C(=O)[C@H](O)C3=C(C)[C@@H](OC(=O)C(O)[C@@H](NC(=O)OC(C)(C)C)c4ccccc4)C[C@@](O)([C@@H](OC(=O)c4ccccc4)[C@@H]21)C3(C)C (some centres undefined)	inactive
C[C@H](NCc1ccc(OCc2cccc(F)c2)cc1)C(N)=O	7.43 µM (active)
C[C@@]12C(=O)OC(=O)[C@@]1(C)C1CCC2O1	0.743 µM (active)
Cc1c2oc3c(C)ccc(C(=O)NC4C(=O)NC(C(C)C)C(=O)N5CCCC5C(=O)N(C)CC(=O)N(C)C(C(C)C)C(=O)OC4C)c3nc-2c(C(=O)NC2C(=O)NC(C(C)C)C(=O)N3CCCC3C(=O)N(C)CC(=O)N(C)C(C(C)C)C(=O)OC2C)c(N)c1=O (centres undefined) (I: TVP[Sar][NMeV] / II: TVP[Sar][NMeV]; ester I:1-I:C, II:1-II:C; linker I:N-II:N via Actinocin(9to1); configuration not given here)	inactive
CC(C)c1cnn2c(NCc3ccccc3)cc(NCCCCCCN)nc12	26.4 µM (active)
CC(C=CC(=O)NO)=C[C@@H](C)C(=O)c1ccc(N(C)C)cc1	0.235 µM (active)
CN1[C@H]2CC(OC(=O)[C@@H](CO)c3ccccc3)C[C@H]1[C@H]1O[C@H]12 (some centres undefined)	inactive
c1ccc(CNc2nc(NCc3ccccc3)c3ccccc3n2)cc1	11.8 µM (active)
CN(C)c1ccc2cc(C(=O)N[C@@H](CCCN=C(N)CCl)C(=O)NCc3ccccc3)ccc2c1	7.43 µM (active)
